Compound activity deposited in PubChem by National Center for Advancing Translational Sciences (NCATS).
Most compounds without a hit are left out; they make up all but 2.9% or so of the library.
Mm-Cpn inhibitor – Inhibitors of TCP-1 ring complex (TRiC) of Methanococcus maripaludis (MmCpn): qHTS | purified Mm-Cpn ATPase, ADP Transcreener TR-FRET | Potency, µM (doses to about 76.9 µM), for the others: top-dose activity, negative = inhibition, hits mostly inhibitors | actives 0.031% (n = 330,000) | AID 504842, 2011; active = well fitted inhibition curve with a large enough effect; inconclusive = small, poorly fitted or top-dose-only effect; also: potency is read from the fitted curve at half-maximal effect; % is scaled to controls: 0 for no effect and ±100 for the full control effect; nearly all actives have a fitted effect of over 80% in size
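Purified archaeal chaperonin (25 nM final) was preincubated with compound for 10 min at 37°C, then ATP (10 uM final) was added for 30 min at 37°C in Tris pH 7.4/KCl/MgCl2/DTT buffer. ADP was quantified by HTRF Transcreener TR-FRET.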
DRD3 antagonist – qHTS of D3 Dopamine Receptor Antagonist: qHTS | max response, negative = inhibition, % | D(3) dopamine receptor (Homo sapiens), P35462 | D3R cells, DiscoveRx beta-arrestin luminescence, antagonist mode; stronger effect = lower value | actives 2.5% (n = 360,000); in the data active = max response below about -50%; inconclusive = no clear call, values can overlap the other calls; also: % is scaled to controls: 0 for no effect and ±100 for the full control effect
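Cells expressing the human receptor were seeded at 1500 cells/well, incubated overnight at 37 degrees C in 5% CO2, then exposed to library compounds with dopamine controls for 90 minutes at 37 degrees C before luminescent detection.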
DRD3 agonist – qHTS of D3 Dopamine Receptor Agonist: qHTS; D3R DiscoveRx beta-arrestin cells, luminescence, 90 min; actives 0.58% (n = 410,000); max activation, %; D(3) dopamine receptor (Homo sapiens), P35462; AID 652048, 2013; in the data active = max activation above about 30%; also: 0% is about no effect
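Cells at 1500/well, incubated overnight, then treated with pinned compounds (dopamine as control) for 90 min at 37 degrees C. DiscoveRx reagent added for 30 - 60 minutes at room temperature; luminescence read.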
Rango dissoc inh – qHTS Assay for Inhibitors of RanGTP induced Rango (Ran-regulated importin-beta cargo) - Importin beta complex dissociation; Snurportin-1 (Homo sapiens) + GTP-binding nuclear protein Ran (Homo sapiens) + Importin …; Biochemical FRET Rango-importin beta, RanGTP-induced dissociation; Potency, µM (series often up to 46.1 µM), for inactives: at the top dose activity change, negative = inhibition; actives 0.071% (n = 340,000); AID 540253, 2011; also: potency is read from the fitted curve at half-maximal effect; % of control where 0% means no effect; nearly all actives have a fitted effect of over 45% in size
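Quantitative HTS using a FRET biosensor: 0.1 uM Rango, 0.25 uM importin beta, 0.6 uM Ran, 2 mM GTP, 0.2 uM RCC1 final, PBS with DTT, Tween-20 and BSA. Post-read taken 45 min after Ran addition.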
Rango-impB inh – qHTS Assay for Inhibitors of Rango (Ran-regulated importin-beta cargo) - Importin beta complex formation | Importin subunit beta-1 (Homo sapiens), Q14974 | Rango CFP/YFP FRET sensor + importin beta, 45 min | Potency, µM (top dose mostly 92.2 µM), for the others: at the highest dose inhibition of complex formation | actives 0.031% (n = 340,000);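 also: potency is read from the fitted curve at half-maximal effect; 0% = DMSO wells and 100% = buffer wells lacking importin beta; nearly all actives have a fitted effect of over 15% in size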
Target sequence (Q14974 whole entry, looked up): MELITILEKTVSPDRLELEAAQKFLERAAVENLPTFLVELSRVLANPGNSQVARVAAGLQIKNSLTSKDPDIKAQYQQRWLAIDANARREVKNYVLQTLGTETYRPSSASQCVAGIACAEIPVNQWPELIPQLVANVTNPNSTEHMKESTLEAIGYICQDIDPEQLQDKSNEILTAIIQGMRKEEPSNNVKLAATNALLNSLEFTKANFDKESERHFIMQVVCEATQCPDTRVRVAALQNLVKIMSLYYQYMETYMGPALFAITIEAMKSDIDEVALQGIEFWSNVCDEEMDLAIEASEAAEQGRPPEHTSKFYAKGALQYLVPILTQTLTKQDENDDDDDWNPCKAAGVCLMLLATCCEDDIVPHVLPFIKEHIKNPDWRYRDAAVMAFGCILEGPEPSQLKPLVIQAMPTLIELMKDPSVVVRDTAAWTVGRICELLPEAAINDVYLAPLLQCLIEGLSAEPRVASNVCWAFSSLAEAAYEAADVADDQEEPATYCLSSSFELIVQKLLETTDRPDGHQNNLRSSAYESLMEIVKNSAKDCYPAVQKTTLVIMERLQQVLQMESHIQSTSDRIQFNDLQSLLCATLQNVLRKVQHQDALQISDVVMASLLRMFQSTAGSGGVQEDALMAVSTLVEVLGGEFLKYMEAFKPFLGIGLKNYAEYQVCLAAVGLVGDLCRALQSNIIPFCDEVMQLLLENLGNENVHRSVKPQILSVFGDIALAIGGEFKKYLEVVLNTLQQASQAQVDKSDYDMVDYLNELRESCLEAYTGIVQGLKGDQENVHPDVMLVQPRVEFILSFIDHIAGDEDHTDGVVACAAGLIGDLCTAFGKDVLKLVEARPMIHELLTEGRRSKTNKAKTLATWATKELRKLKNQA
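FRET biosensor (snurportin 1 IBB flanked by EYFP and cerulean), 50 nM, with compound 5 min, then 0.125 microM importin beta in PBS, 1 mM DTT, 0.02% Tween-20, 0.1% BSA. CFP/YFP ratio read after 45 min at room temperature; pre-read flags interference.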
TSG101-PTAP inh – qHTS Assay for Iinhibitors of HIV-1 Budding by Blocking the Interaction of PTAP/TSG101; Tumor susceptibility gene 101 protein (Homo sapiens), Q99816; Fluorescence polarization, FITC-PTAP peptide / Tsg101 binding; Potency, µM (titrated, usually from 115 µM), inactives show at the highest dose activity change, negative = inhibition, actives largely listed as inhibitors; 340,000 tested, under 10 active; AID 493005, 2010; active = well fitted inhibition curve with a large enough effect in the main read-out, with a control signal flat, not every such curve was filed as active; inconclusive = small, poorly fitted or top-dose-only effect, or effect the other way, or a change in a side signal; inactive = no such curve, though single readings can be large or run the other way; also: potency is read from the fitted curve at half-maximal effect; % of control where 0% means no effect
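Compounds were pin-transferred onto Tsg101 binding domain (10 uM final) in HEPES pH 7.5 buffer, then FITC-PTAP peptide was added at 50 nM final. After 20 min at RT, polarization reported peptide displacement across a qHTS concentration series.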
* marks the source's active call; other numbers are inactive results; ! = not active in a repeat. Unless noted, calls follow the shape of the full dose curve.

How did Clc1ccccc1OCCCCN1CCNCC1 do in these assays?
Mm-Cpn inhibitor: -2%; DRD3 antagonist: inconclusive; DRD3 agonist: -13; Rango dissoc inh: -9%; Rango-impB inh: 5%; TSG101-PTAP inh: 1%

What do the screens show for `CC(C)(C)c1ccccc1OCCN1CCCC1`?
Mm-Cpn inhibitor: 0%; DRD3 antagonist: -79*; DRD3 agonist: -26; Rango dissoc inh: -6%; Rango-impB inh: -1%; TSG101-PTAP inh: -1%

How did CCOc1ccc(CNC(=O)Cn2c(=O)c3cccn3c3ccc(F)cc32)cc1 do in these assays?
DRD3 agonist: -5

What do the screens show for `O=C(Nc1c(C(=O)N2CCC(N3CCCCC3)CC2)oc2ccccc12)c1c(F)cccc1F`?
Mm-Cpn inhibitor: -1%; DRD3 antagonist: -8; DRD3 agonist: 51*!; Rango dissoc inh: 22%; Rango-impB inh: 5%; TSG101-PTAP inh: -6%

What do the screens show for `Cc1ccc(C)c(N2CCN(CCCNC(=O)Cn3c(-c4cccs4)cc4ccccc43)CC2)c1`?
DRD3 agonist: -15

How did Cc1ccc(NC(=S)NC2CC3CCCC(C2)N3Cc2cccs2)cc1 (stereo unspecified) do in these assays?
Mm-Cpn inhibitor: 1%; DRD3 antagonist: -71*; DRD3 agonist: -30; Rango dissoc inh: 10%; Rango-impB inh: 2%; TSG101-PTAP inh: -7%

How did COc1ccc(CNC(=O)[C@H](C)NC(=O)C2CCN(C(=O)[C@@H](N)CCSC)CC2)cc1 do in these assays?
Mm-Cpn inhibitor: -4%; DRD3 antagonist: -6; DRD3 agonist: -5; Rango dissoc inh: -3%; Rango-impB inh: 0%; TSG101-PTAP inh: 0%

Results for O=C(CCN1CCCCC1)Nc1ccc(Br)cc1 ?
Mm-Cpn inhibitor: 1%; DRD3 antagonist: -69*; DRD3 agonist: -13; Rango dissoc inh: 0%; Rango-impB inh: 1%; TSG101-PTAP inh: 0%

How did COC(=O)c1sccc1S(=O)(=O)N1CCN(c2cc(Cl)ccc2C)CC1 do in these assays?
DRD3 agonist: -5

How did CCCn1cc(SCC(=O)NC2CCCC2)c2ccccc21 do in these assays?
Mm-Cpn inhibitor: 0%; DRD3 antagonist: 3; DRD3 agonist: -21; Rango dissoc inh: 26%; Rango-impB inh: 1%; TSG101-PTAP inh: -4%

How did COc1ccc(-n2nc(C(=O)Nc3ccc(C)cn3)c3c4ccccc4n(C)c3c2=O)cc1 do in these assays?
DRD3 agonist: 7

How did COCC(=O)N1CCCc2ccccc21 do in these assays?
Mm-Cpn inhibitor: 0%; DRD3 antagonist: -18; DRD3 agonist: -2; Rango dissoc inh: 8%; Rango-impB inh: 1%; TSG101-PTAP inh: 0%

Results for Cc1ccc2nc(N3C(=O)C(O)=C(C(=O)c4ccco4)C3c3ccc(O)cc3)sc2c1 (stereo unspecified) ?
Mm-Cpn inhibitor: -8%

What do the screens show for `Cc1ccc(C(=O)Nc2nnc(-c3ccco3)o2)cc1`?
Mm-Cpn inhibitor: 1%; DRD3 antagonist: -19; DRD3 agonist: -6; Rango dissoc inh: 0%; Rango-impB inh: -4%; TSG101-PTAP inh: -4%

What do the screens show for `CCOC(=O)C1CCCN(Cc2nc(Cc3ccccc3Cl)no2)C1` (stereo unspecified)?
Mm-Cpn inhibitor: -5%; DRD3 antagonist: 0; DRD3 agonist: 0; Rango dissoc inh: 15%; Rango-impB inh: 1%; TSG101-PTAP inh: -3%

What do the screens show for `Cc1onc(-c2c(Cl)cccc2Cl)c1C(=O)c1c[nH]c(C(=O)NCCCN2CCOCC2)c1`?
Mm-Cpn inhibitor: 2%; DRD3 antagonist: -54*; DRD3 agonist: -1; Rango dissoc inh: -7%; Rango-impB inh: -2%; TSG101-PTAP inh: -3%

What do the screens show for `COc1ccc(Oc2ncc(CN3CCN(c4ccccc4)CC3)s2)cc1`?
Mm-Cpn inhibitor: 2%; DRD3 antagonist: 0; DRD3 agonist: 35*; Rango dissoc inh: 22%; Rango-impB inh: 6%; TSG101-PTAP inh: -5%

Results for CC1=NN(C(N)=S)C(=O)C1N=Nc1ccccc1C (stereo unspecified) ?
Mm-Cpn inhibitor: 0%; DRD3 antagonist: -89*; DRD3 agonist: 7; Rango dissoc inh: 8%; Rango-impB inh: -2%; TSG101-PTAP inh: 0%

How did O=C1CC(c2nc(-c3ccccc3)no2)CN1c1ccc2c(c1)OCCO2 (stereo unspecified) do in these assays?
DRD3 agonist: 9

Results for CCn1c(SCC(=O)NC)nnc1C(C)C ?
Mm-Cpn inhibitor: 0%; DRD3 antagonist: -52*; DRD3 agonist: -3; Rango dissoc inh: inconclusive; Rango-impB inh: 1%; TSG101-PTAP inh: -2%

What do the screens show for `O=C(Nc1cccnc1)c1cccc(S(=O)(=O)Nc2cccc(Cl)c2)c1`?
Mm-Cpn inhibitor: 3%; DRD3 antagonist: -4; DRD3 agonist: 2; Rango dissoc inh: 1%; Rango-impB inh: -2%; TSG101-PTAP inh: -6%

What do the screens show for `CCOc1cc(/C=C2\CCCC(C(=O)C(F)(F)F)=C2O)ccc1O`?
Mm-Cpn inhibitor: 1%; DRD3 antagonist: -52*; DRD3 agonist: -25; Rango dissoc inh: inconclusive; Rango-impB inh: inconclusive; TSG101-PTAP inh: 5%

Results for Cc1ccc(C(=O)NC(=S)N2CCN(c3ccc([N+](=O)[O-])cc3)CC2)cc1 ?
Mm-Cpn inhibitor: -3%; DRD3 antagonist: -53*; DRD3 agonist: -23; Rango dissoc inh: -2%; Rango-impB inh: -2%; TSG101-PTAP inh: -3%

Results for COc1cccc(N2CCN(Cc3ncc(-c4ccccc4)o3)CC2)c1 ?
Mm-Cpn inhibitor: -1%; DRD3 antagonist: -56*; DRD3 agonist: 4; Rango dissoc inh: 9%; Rango-impB inh: -1%; TSG101-PTAP inh: 0%
